# From PubChem BioAssay
# This is a sample that favours compounds with a hit; in the whole collection about 3.4% have one here.
# GPR151 activ: activators of human GPR151, primary screen, cell-based, PathHunter beta-arrestin, luminescence; 650,000 compounds, 1% hits; PathHunter beta-arrestin GPR151 cells; activation, % at 11.2 µM; G-protein coupled receptor 151 (Homo sapiens), Q8TDV0; in the data active = activation above about 4.9%;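 also: 0% = median of compound wells and 100% = cells with positive control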
# MITF inh: MITF inhibitors, primary screen, biochemical, AlphaScreen, human; Microphthalmia-associated transcription factor (Homo sapiens), O75030; inhibition, % at 2.6 µM; 650,000 compounds, 0.91% hits; AlphaScreen MITF homodimerization, bead proximity signal; AID 1259374, 2018; in the data active = inhibition above about 50%;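 also: 0% = vehicle wells with protein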
# Target sequence (O75030 whole entry, looked up): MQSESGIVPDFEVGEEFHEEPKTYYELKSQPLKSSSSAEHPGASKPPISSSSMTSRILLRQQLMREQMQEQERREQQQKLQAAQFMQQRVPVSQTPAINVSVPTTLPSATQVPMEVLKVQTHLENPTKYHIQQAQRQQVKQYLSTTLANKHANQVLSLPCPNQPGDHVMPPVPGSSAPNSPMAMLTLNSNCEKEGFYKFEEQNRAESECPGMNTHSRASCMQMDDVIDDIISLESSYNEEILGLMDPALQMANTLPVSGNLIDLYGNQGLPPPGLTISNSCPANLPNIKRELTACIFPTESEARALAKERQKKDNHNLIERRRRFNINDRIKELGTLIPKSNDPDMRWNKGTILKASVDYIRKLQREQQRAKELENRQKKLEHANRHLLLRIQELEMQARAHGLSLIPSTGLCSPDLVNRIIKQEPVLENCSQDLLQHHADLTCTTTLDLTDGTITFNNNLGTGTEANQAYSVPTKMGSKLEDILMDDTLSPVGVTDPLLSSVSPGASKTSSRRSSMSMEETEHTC
# FBW7 act: FBW7 E3 ligase activators, primary screen, biochemical, AlphaScreen, human | AlphaScreen FBW7–phospho-cyclin E peptide binding, activator screen | normalized activity (activation), % at 26.1 µM | 650,000 compounds, 0.13% hits; in the data active = normalized activity above about 1.9%;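 also: purified mutant Fbw7 with reduced substrate affinity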
# TEAD-YAP block: TEAD-YAP interaction inhibition, primary screen, TEAD-YAP interaction inhibitor project, luminescence, HEK-TIYL cells | TEAD-Gal4/YAP UAS-luciferase luminescence | inhibition, % at 9.12 µM | 640,000 compounds, 1.4% hits | AID 1259422, 2018; in the data active = inhibition above about 32%;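 also: 0% = median of test compound wells and 100% = reference inhibitor wells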
# MITF inh conf: MITF inhibitors, retest of hits, confirmation, biochemical, AlphaScreen, triplicate; shares compounds with MITF inh; AlphaScreen MITF homodimerization, biotin/His-MITF beads; inhibition, % at 2.6 µM; 4,700 compounds, 16% hits; AID 1259372, 2018;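 active = inhibition above a cutoff derived from the DMSO control wells, cut at about 28% in these data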;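 also: 0% = MITF dimer wells with DMSO only; inhibitors lower the bead chemiluminescence by keeping MITF from dimerizing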
# AlphaScreen DR: AlphaScreen optical interference compounds, dose response, counter-screen, biochemical, HTS. AID 1259373, 2018. IC50, µM. shares compounds with MITF inh. AlphaScreen optical interference counterscreen, cell-free. 480 compounds, 6% hits; call rule not given here
# AS interf ctr: AlphaScreen optical interference compounds, counter-screen for MITF inhibitor project, biochemical, triplicate; shares compounds with MITF inh; LysRS AlphaScreen counterscreen, signal interference; inhibition, % at 2.6 µM; 4,700 compounds, 7.6% hits; AID 1259376, 2018;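 active = inhibition above a cutoff derived from the DMSO control wells, cut at about 30% in these data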
# * hit, by the source's call; . = no result given.
SMILES,GPR151 activ,MITF inh,FBW7 act,TEAD-YAP block,MITF inh conf,AS interf ctr,others
CCOC(=O)C1C2NC(=S)N(c3cccc(Cl)c3)C1(C)Oc1c(OC)cccc12 (stereo not given),-1.3,51.7*,-0.2,3.4,34.2*,15.0,AlphaScreen DR=>5.09
N/C(=N\[N+](=O)[O-])N/N=C\c1ccc(-c2ccc(O)c(C(=O)O)c2)o1,-0.8,74.6*,-0.9,-8.2,79.1*,10.9,AlphaScreen DR=>6.48
Cc1ccccc1CN1CCN(C(=O)COc2ccccc2)CC1,1.8,59.7*,0.1,-1.9,7.9,9.0,
COc1ccccc1CN1CCN(Cc2ccc(F)cc2)CC1,-1.0,81.0*,-0.1,-4.9,5.7,17.7,
CN1CCN(CC#CCOc2ccc(Cl)cc2)CC1,-1.2,53.9*,0.0,-8.3,8.8,11.5,
CCOC(=O)C1C2NC(=S)N(CC)C1(C)Oc1ccc(OC)cc12 (stereo not given),0.3,-4.1,-0.4,-3.9,.,.,
COc1ccc(C(=O)OC2CC3CCC(C2)N3)cc1OC (stereo not given),0.2,7.6,0.0,16.8,.,.,
CCC(C)N1CCN(Cc2cc(OC)c(O)c(OC)c2)CC1 (stereo not given),-1.7,67.6*,-0.3,-9.5,7.0,25.1,
CC(Cc1cccs1)NCc1c(C(=O)N2CCCC2)nc2sccn12 (stereo not given),1.2,-5.9,0.2,7.0,.,.,
CN1C2CCC1CC(OC(=O)CNC1CCCCC1)C2 (stereo not given),2.6,55.4*,0.0,-5.1,7.9,14.2,
COc1cccc(CN2CCN(Cc3ccc(Br)cc3)CC2)c1,-1.5,69.7*,-0.4,-7.9,4.0,15.0,
CCOC(=O)C1C2NC(=S)N(c3ccc(F)cc3)C1(C)Oc1ccccc12 (stereo not given),-0.2,24.9,-0.3,1.0,.,.,
CC(C)=CCCC1=CC(=O)c2c(O)ccc(O)c2C1=O,-0.5,-5.9,-0.2,-6.4,.,.,
CN(C)C1C(=O)C(C(N)=O)=C(O)C2(O)C(=O)C3=C(O)c4c(O)cccc4C(C)(O)C3CC12 (stereo not given),-1.3,51.1*,0.2,14.8,43.4*,2.7,AlphaScreen DR=>6.48
CCN1CCN(Cc2cc(OC)c(O)c(OC)c2)CC1,0.3,12.0,0.4,-5.0,.,.,
CCOC(=O)C1C2NC(=S)N(c3ccc(CC)cc3)C1(C)Oc1c(OCC)cccc12 (stereo not given),-1.0,54.2*,-0.4,5.2,41.7*,27.1,AlphaScreen DR=>5.53
COc1ccc(CN2CCN(Cc3ccccc3Cl)CC2)cc1,-0.5,80.8*,-0.1,3.2,0.2,8.6,
Cc1cccc(OP(N)(=O)Oc2cccc(C)c2)c1,-1.0,-2.1,-0.1,3.4,.,.,
COC(=O)[C@H]1[C@@H](O)[C@@]2(O)c3c(OC)cc(OC)cc3O[C@@]2(c2ccc(OC)cc2)[C@@H]1c1ccccc1,1.4,-18.0,0.0,.,.,.,
CCOC(=O)C1=C(N)OC(C)=C(C(=O)OCCOC)C12C(=O)Nc1ccccc12 (stereo not given),1.0,14.2,0.1,-6.5,.,.,
O=C(CN1CCN(C(=O)Cc2ccc(F)cc2)CC1)c1cccs1,-0.7,23.8,-0.4,6.9,.,.,
COc1cccc(CN2CCN(Cc3ccccc3Br)CC2)c1,-0.5,72.8*,0.0,-6.2,6.3,15.5,
CCCCOc1ccc(CN2CCN(CCO)CC2)cc1,-1.1,4.2,-0.2,-9.1,.,.,
CN(C)CCN(C)Cc1c[nH]c2ccccc12,0.4,63.6*,0.0,5.3,-1.1,5.4,
COc1ccc(CN2CCN(Cc3ccc(Br)cc3)CC2)cc1Br,0.4,32.8,-0.8,-2.8,.,.,
SMILES,GPR151 activ,MITF inh,FBW7 act,TEAD-YAP block,MITF inh conf,AS interf ctr,others
Cc1cccc(CN2CCN(Cc3ccccc3[N+](=O)[O-])CC2)c1,3.9,64.0*,-0.3,-4.1,13.0,-1.8,
Cc1cccc(CN2CCN(Cc3ccccc3C)CC2)c1,0.5,64.3*,-0.1,-6.2,-2.6,-4.1,
COc1ccc2[nH]cc(CN(C)C)c2c1,2.2,8.7,0.6,12.4,.,.,
COc1ccc(CN2CCN(Cc3ccccc3Br)CC2)cc1Br,0.0,74.9*,0.0,-6.7,4.3,1.7,
OCCN1CCN(Cc2cccc(Cl)c2)CC1,-0.6,83.4*,0.8,3.0,1.2,3.8,
Cc1ccccc1N1CCN(Cc2ccc([N+](=O)[O-])cc2)CC1,0.4,0.5,-0.2,-2.5,.,.,
CCN(CC(=O)Nc1ccc(Br)cc1)CC(=O)Nc1ccc(C#N)c(Cl)c1,-0.9,85.3*,-0.1,12.1,4.7,9.8,
Cc1ccc(-n2c(-c3ccccc3F)nc3ccccc3c2=O)cc1C,0.1,0.5,-0.1,-7.9,.,.,
O=C(CN1CCN(C(=O)COc2ccccc2F)CC1)c1cccs1,2.1,50.6*,-0.2,12.2,7.1,19.9,
Cc1c(C(=O)N2CCC3(CC2)OCCO3)sc2nc(-c3ccccc3)cn12,1.1,-1.7,-0.1,-25.7,.,.,
CCc1nc2ccc(I)cc2c(=O)n1-c1ccccc1,-0.9,7.5,0.2,-17.0,.,.,
COc1cccc(CN2CCN(Cc3cccc(Cl)c3)CC2)c1,-0.6,70.4*,0.2,16.6,14.0,19.5,
S=C(Nc1cccc(Br)c1)N1CCCCC1c1cccnc1 (stereo not given),1.0,-4.8,-0.2,3.1,.,.,
O=[N+]([O-])c1ccc(N2CCN(Cc3cc(F)ccc3F)CC2)cc1,-1.3,57.6*,0.1,0.1,1.0,4.8,
CCN(CC)CCN(C(=O)Cc1ccccc1)c1nc2ccccc2s1,0.3,2.0,0.0,-8.2,.,.,
Cc1cccc(CN2CCN(Cc3ccc(Cl)cc3)CC2)c1,-0.4,59.3*,-0.1,9.6,8.7,15.9,
O=c1c(CN2CC=C(c3ccc(F)cc3)CC2)coc2ccccc12,1.8,-6.9,-0.1,18.0,.,.,
COc1ccccc1CN1CCN(Cc2ccccc2C)CC1,-0.1,78.4*,-0.2,-7.8,6.5,8.6,
COc1ccc(CN2CCN(Cc3cccc(Cl)c3)CC2)cc1,1.4,82.5*,-0.1,5.9,19.4,14.2,
CC(=O)c1ccc(C(=O)Nc2ccc(Cl)cc2C(=O)c2ccccc2)cc1,0.8,7.2,-0.1,-4.4,.,.,
O=[N+]([O-])c1ccccc1CN1CCN(Cc2ccccc2Br)CC1,-0.9,58.2*,-0.2,-1.4,2.4,2.3,
CCc1ccc(-n2c(=O)[nH]c3ccccc3c2=O)cc1,-0.6,-5.1,0.2,-29.4,.,.,
OCCN1CCN(Cc2cccc(Cl)c2Cl)CC1,-1.2,65.2*,-0.1,-7.5,-1.7,-0.1,
CN1CCN(Cc2coc3ccccc3c2=O)CC1,3.1,51.4*,0.1,55.5*,0.8,8.0,
CC(=O)c1ccc(-c2ccccc2)cc1,0.1,-9.0,0.0,-28.3,.,.,
SMILES,GPR151 activ,MITF inh,FBW7 act,TEAD-YAP block,MITF inh conf,AS interf ctr,others
COc1ccccc1N1CCN(Cc2ccccc2[N+](=O)[O-])CC1,-0.6,6.7,-0.1,2.9,.,.,
CCOc1ccc(/C=C/[N+](=O)[O-])cc1OCC,3.1,5.1,0.1,26.6,.,.,
COc1cccc(CCNCc2ccccc2[N+](=O)[O-])c1,0.0,41.0,0.5,-11.9,.,.,
CCN1CCN(Cc2cccc(Cl)c2Cl)CC1,-0.4,50.5,-0.6,0.8,.,.,
COc1ccccc1CN1CCN(Cc2ccc(Cl)cc2)CC1,0.2,73.0*,-0.1,-6.0,8.2,9.6,
O=[N+]([O-])c1cccc(CN2CCN(c3ccc(F)cc3)CC2)c1,1.7,45.3,0.0,-4.0,.,.,
